The test system of assay [1] is Klebsiella pneumoniae. The conditions noted are these: Concentration 20 uM; ASSAY_TEST Inhibition of Bacterial Growth; detection method Absorption (OD600); MEDIA CAMHB; plate type 384well; NBS; CORNING #3640; time 18 hr.
Assay [2] deals with Candida albicans. The settings on record: 20 µM.
Assay [3] concerns Cryptococcus neoformans. The conditions noted are these: Concentration 20 uM; ASSAY_TEST Inhibition of Fungal Growth; detection method Resazurin; Absorption (OD600-OD570); plate type 384well; NBS; CORNING #3640. In general terms: Resazurin is reduced to fluorescent resorufin, in cell work by metabolically active cells.

Entries with a potency or affinity are not part of this list. Square brackets hold non-standard residues; d marks the D form. Peptide text beside a SMILES is read from it. pGlu = O=C1CC[C@@H](C(=O)O)N1; Thz = O=C(O)[C@@H]1CSCN1

As to `Cc1cc2c(s1)Nc1ccccc1N=C2N1CCN(C)CC1` [OLANZAPINE], the Inhibition in assay [1] was 5.81%; in assay [2] it was -0.3%; in assay [3] it was -5.37%.

Regarding `CCc1cc(C(N)=S)ccn1` [ETHIONAMIDE], the results for the Inhibition in assay [1], in assay [2] and in assay [3] were 13.14%, 1.99% and -7.71%, respectively.

As for `CC(C)(C)NC[C@H](O)COc1nsnc1N1CCOCC1.O=C(O)/C=C\C(=O)O` [TIMOLOL MALEATE], the results for the Inhibition in assay [1], in assay [2] and in assay [3] were 6.73%, -1.73% and -3.81%, respectively.

With `CC(C(=O)[O-])c1ccc(CC2CCCC2=O)cc1.[Na+]` (stereo unspecified) [LOXOPROFEN SODIUM], the Inhibition in assay [1] is 6.48%; in assay [2], 2.26%; in assay [3], -10.19%.

Take `O=C1C(CC[S+]([O-])c2ccccc2)C(=O)N(c2ccccc2)N1c1ccccc1` (stereo unspecified) [SULFINPYRAZONE]: the results for the Inhibition in assay [1], in assay [2] and in assay [3] were 13.98%, 4.96% and -8.91%, respectively.

For the compound `Cn1ccnc1S` [METHIMAZOLE], the Inhibition in assay [1] was found to be 12.71%; in assay [2] it was 5.56%; in assay [3], 0.77%.

`COc1nc(C)nc(Cl)c1NC1=NCCN1.Cl` [MOXONIDINE HYDROCHLORIDE]: the Inhibition worked out at 3.54% in assay [1], 3.01% in assay [2] and 0.52% in assay [3].

For the compound `CNCCCC12CCC(c3ccccc31)c1ccccc12.Cl` [MAPROTILINE HYDROCHLORIDE], the Inhibition in assay [1] is 10.44%; in assay [2], 3.58%; in assay [3], -10.89%.

In the case of `CS(=O)(=O)c1ccc(-c2cc(Br)sc2-c2ccc(F)cc2)cc1` [DUP-697], the Inhibition is 2.25% in assay [1], 5.12% in assay [2] and -8.07% in assay [3].

As to `COc1cc(C(=O)NS(=O)(=O)c2ccccc2C)ccc1Cc1cn(C)c2ccc(NC(=O)OC3CCCC3)cc12` [ZAFIRLUKAST], the Inhibition stood at 3.3% in assay [1], 0.8% in assay [2] and 1.96% in assay [3].

On to `CC1=C(/C=C/C(C)=C/C=C/C(C)=C\C(=O)O)C(C)(C)CCC1` [ISOTRETINOIN], for which the results for the Inhibition in assay [1], in assay [2] and in assay [3] were 9.94%, 1.42% and -2.4%, respectively.

Take `CC[C@H](C)C(=O)O[C@H]1C[C@H](O)C=C2C=C[C@H](C)[C@H](CC[C@@H](O)C[C@@H](O)CC(=O)[O-])[C@H]21.[Na+]` [PRAVASTATIN SODIUM]: the Inhibition in assay [1] was 13.36%; in assay [2] it was 4.25%; in assay [3], -0.35%.

Consider `O=C1N[C@H](C(=O)O)CS1` [PROCYSTEINE], for which the results for the Inhibition in assay [1], in assay [2] and in assay [3] were 8.75%, 3.85% and -5.5%, respectively.

Consider `C[n+]1ccccc1/C=N/O.[Cl-]` [PRALIDOXIME CHLORIDE], for which the Inhibition is 15.84% in assay [1], 0.76% in assay [2] and -2.73% in assay [3].

As for `O=C1CC[C@@H](C(=O)N2CSC[C@H]2C(=O)O)N1` [PIDOTIMOD] ([pGlu]-[Thz]-OH), the results for the Inhibition in assay [1], in assay [2] and in assay [3] were 9.73%, 0.05% and -3.45%, respectively.

Turning to `OCc1cc(C(O)CNCCCCCCOCCCCc2ccccc2)ccc1O` (stereo unspecified) [SALMETEROL], the Inhibition in assay [1] is 16.35%; in assay [2] it was 5.42%; in assay [3], -8.37%.

For the compound `Cl.NC12CC3CC(CC(C3)C1)C2` [AMANTADINE HYDROCHLORIDE], the Inhibition was 13.94% in assay [1], 3.06% in assay [2] and -3.67% in assay [3].

Consider `COc1ccc(/C=C/C(=O)Nc2ccccc2C(=O)O)cc1OC`, for which the results for the Inhibition in assay [1], in assay [2] and in assay [3] were 8.22%, 4.95% and 4.45%, respectively.

As to `Br.Br.O=C1CC2(CCCC2)CC(=O)N1CCNCC1COc2ccccc2O1` (stereo unspecified), the Inhibition is 12.27% in assay [1], 3.99% in assay [2] and -1.27% in assay [3].

Take `NS(=O)(=O)c1cc2c(cc1Cl)N=CNS2(=O)=O` [CHLOROTHIAZIDE]: the figures for the Inhibition in assay [1], in assay [2] and in assay [3] were 4.1%, 4.39% and -0.92%, respectively.

As to `NS(=O)(=O)c1cc(C(=O)O)c(NCc2ccco2)cc1Cl` [FUROSEMIDE], the Inhibition in assay [1] is 9.57%; in assay [2], 3.34%; in assay [3], -7.53%.

Turning to `CC1(C)S[C@@H]2[C@H](/N=C/N3CCCCCC3)C(=O)N2[C@H]1C(=O)O` [AMDINOCILLIN], the Inhibition in assay [1] is 18.13%; in assay [2], 4.08%; in assay [3], -5.88%.

Take `CCc1cccc2c3c([nH]c12)C(CC)(CC(=O)O)OCC3` (stereo unspecified) [ETODOLAC]: the Inhibition in assay [1] was 6.96%; in assay [2], 1.19%; in assay [3], -2.08%.

Take `CCN(CC)C(=O)[C@]1(c2ccccc2)C[C@@H]1CN.Cl` [1R,2S-MILNACIPRAN HYDROCHLORIDE]: the Inhibition was 12.52% in assay [1], 0.44% in assay [2] and -10.1% in assay [3].

With `C[C@H]1[C@@H](OC(=O)CCC(=O)O)O[C@@H]2O[C@@]3(C)CC[C@H]4[C@H](C)CC[C@@H]1[C@@]24OO3`, the Inhibition in assay [1] is 13.77%; in assay [2] it was 26.5%; in assay [3], -1.11%.

Consider `CN1CCC(=C2c3ccccc3CCc3sccc32)CC1.O=C(O)/C=C\C(=O)O`, for which the Inhibition was 13.2% in assay [1], 3.52% in assay [2] and -10.62% in assay [3].

`C[C@H](CS)C(=O)N1CCC[C@H]1C(=O)O` [CAPTOPRIL]: the figures for the Inhibition in assay [1], in assay [2] and in assay [3] were 9.36%, 2.59% and 1.67%, respectively.

In general, Inhibition refers to the drop in the measured response relative to a control, in per cent.

Values taken from ChEMBL document CHEMBL4513141, “CO-ADD screening of NIH (USA) - Clinical Collection” (2021).
